Data published in PubChem BioAssay AID431 (Sanford-Burnham Center for Chemical Genomics, 2006).
In all, about 63,000 compounds went through this assay and about 1,100 (1.7%) were called active. What follows is part of a selection rich in actives, with near analogues and random picks from the rest. Results with a measured potency or affinity are listed apart. A number with no mark means an inactive call.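 The calls were made as follows: active = compounds whose percent cytotoxicity in the single-dose primary screen, scaled between solvent and toxic-drug controls, exceeds 50; inactive = the rest.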

assay: viability loss of HPDE-C7K cells – cell-based, fluorescence, HTS, primary screen (AID 431); settings: HPDE-C7K KRASV12 cells, Alamar Blue viability, 48 h; at 10 µM; hits give high values;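 also: 0% = DMSO solvent wells and 100% = doxorubicin-treated wells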

Row | Compound | cytotoxicity
1 | COc1cc(C(=O)NCc2ccc(-c3nc4ccccc4o3)cc2)cc(OC)c1OC | 2.5%
2 | Fc1ccc2[nH]c3c(N4CCN(Cc5ccc6c(c5)OCO6)CC4)ncnc3c2c1 | 95.1% (active)
3 | O=C(Nc1ccc2oc(-c3ccccc3F)nc2c1)c1ccc2c(c1)OCCO2 | 83.6% (active)
4 | COCCNC(=O)CSc1nc(-c2ccc(OC)c(OC)c2)cc(C(F)(F)F)n1 | -8.7%
5 | CCCc1nc2sc3c(SCC(=O)NCc4ccco4)ncnc3c2c2c1CCC2 | 50.3% (active)
6 | CSc1ccc(-c2nnn(Cc3ccccn3)n2)cc1 | -1.2%
7 | Cc1cc(-c2nn3c(-c4ccccc4)nnc3s2)c2ccccc2n1 | -2.8%
8 | O=C(Nc1ccc2c(c1)OCO2)c1cc2n(n1)C(C(F)(F)F)CC(c1ccccc1)N2 (stereo not drawn) | 72.7% (active)
9 | Cc1cc(C)c2c(=O)n(CC(=O)NCCCN3CCN(c4ccccc4F)CC3)sc2n1 | 82.2% (active)
10 | CC(NS(=O)(=O)c1ccc(F)cc1)C(c1cccs1)N1CCN(C)CC1 (stereo not drawn) | -12.3%
11 | O=C(CSc1nnc(-c2ccccc2)o1)n1c2c(c3ccccc31)CCCC2 | 69.9% (active)
12 | CC(Oc1ccccc1)C(=O)N1CCCc2ccccc21 (stereo not drawn) | -9.7%
13 | CC(=O)NCc1nc2ccccc2n1Cc1ccccc1C | -2.6%
14 | Cc1nnn(C23CC4CC(CC(C4)C2)C3)n1 | 4.5%
15 | N#Cc1c(NC(=O)CCN2C(=O)c3ccccc3C2=O)oc(-c2ccccc2)c1-c1ccccc1 | 2.4%
16 | Cc1ccc(-n2c3c(cc(C(=O)Nc4cccc(C)n4)c2=O)C(=O)CCC3)cc1 | -27.1%
17 | CCOC(=O)N1CCN(C(=O)c2ccc3c(c2)N(CC)CCS3)CC1 | 1%
18 | Cc1cc(C)nc(SCc2ccc3nonc3c2)n1 | -23.2%
19 | CCN1CCN(Cc2cc(=O)oc3cc(C)cc(C)c23)CC1 | 7.2%
20 | Cc1ccc2[nH]c(=O)c(CN(Cc3ccc4c(c3)OCO4)Cc3nnnn3C3CCCC3)cc2c1 | -0.4%
21 | COCCn1nnnc1C(c1ccc(OC)cc1OC)N1CCN(c2ccccc2)CC1 (stereo not drawn) | 11.2%
22 | O=C(CN(Cc1ccco1)S(=O)(=O)c1cccs1)Nc1ccccc1C(F)(F)F | -23.6%
23 | O=C(Cc1cccs1)N1CCCC(c2nc3c(nnn3Cc3ccc(F)cc3)c(=O)[nH]2)C1 (stereo not drawn) | 8.4%
24 | Cc1ccc(C)c(S(=O)(=O)NCc2cccnc2)c1 | 52% (active)
25 | CCCN(CCC)S(=O)(=O)c1ccc(C(=O)Nc2nnc(CSC)o2)cc1 | 2.7%

Row | Compound | cytotoxicity
26 | O=c1[nH]c2ccc(Cl)cc2c(-c2ccccc2)c1N1CCOCC1 | 12.4%
27 | CN1CCN(c2nc(Nc3cccc(C(F)(F)F)c3)nc(N3CCOCC3)n2)CC1 | 52.3% (active)
28 | O=C(CCCn1c(=S)[nH]c2ccccc2c1=O)NCc1ccco1 | -11%
29 | O=C1CCCc2c1[nH]c1ccccc21 | -0.9%
30 | COCc1[nH]nc2c1C1(C(=O)Nc3ccc(F)cc31)C(C#N)=C(N)O2 (stereo not drawn) | -38.8%
31 | O=C(Nc1ccc(N2CCOCC2)c(Cl)c1)c1cccc(F)c1 | 31.3%
32 | CCN(CC)c1ccc2c(C)c(CN3CCOCC3)c(=O)oc2c1 | 26.6%
33 | O=C(CCSc1nc(-c2ccco2)cc(C(F)(F)F)n1)NCC1CCCO1 (stereo not drawn) | 3.2%
34 | O=C(Nc1nnc(-c2ccco2)o1)C1CCCCC1 | 4.3%
35 | CN1CCN(S(=O)(=O)c2ccc(NC(=O)c3cccc(S(=O)(=O)N4CCCC4)c3)cc2)CC1 | -54.2%
36 | Cc1cc(C)c2c(=O)n(CC(=O)NCCCN3CCOCC3)sc2n1 | 20.5%
37 | CC(=O)N1CC=C2C(C#N)=C(N)C(C#N)(C#N)[C@H](c3ccoc3)[C@H]2C1 | 13.2%
38 | N#Cc1c(N2CCCC2)nc(N)c2c(N)nc(N3CCCC3)cc12 | -2.8%
39 | O=S(=O)(Nc1ncnc2sc3c(c12)CCC3)c1ccc(Cl)s1 | 50.7% (active)
40 | c1ccc2oc(SCc3nc4ccccc4s3)nc2c1 | 1.9%
41 | Cc1ccc(-c2csc3ncnc(-n4nc(C)cc4N)c23)cc1 | -8.1%
42 | COc1ccc(CCNc2nnc(Sc3nnnn3-c3ccccc3)s2)cc1OC | 68.8% (active)
43 | O=C(NCC1(N2CCOCC2)CCCCC1)c1ccc(Cl)c(S(=O)(=O)NCc2ccco2)c1 | -5.8%
44 | CC(C)CCn1cnc2c(cnn2-c2ccc(F)cc2)c1=O | -10.9%
45 | CC(C)CNC(=O)c1c(N)n(/N=C/c2cccnc2)c2nc3ccccc3nc12 | 1.6%
46 | Oc1c(CN2CCN(c3ccccn3)CC2)cc(Cl)c2cccnc12 | 28.4%
47 | CCc1cccc(CC)c1N(COC)C(=O)Cn1c(CO)nc2ccccc21 | -6.1%
48 | Nc1ccc(CCS(N)(=O)=O)cc1 | 12.4%
49 | c1cc(CNc2ccc3c(c2)OCO3)ccn1 | -0.7%
50 | O=C(Nc1ccc(C(F)(F)F)cc1Cl)c1ccc(Cn2cc(Br)cn2)o1 | 124% (active)

Row | Compound | cytotoxicity
51 | CC(C)c1ccc(Nc2nc(NCc3ccco3)nc(N3CCOCC3)n2)cc1 | 35.8%
52 | CCCCN(CC)S(=O)(=O)c1ccc(C(=O)Nc2nnc(-c3ccccc3Cl)o2)cc1 | 58.3% (active)
53 | COc1ccccc1C(=O)Nc1nnc(-c2ccc(F)cc2)o1 | -1.2%
54 | CN(C1CCCCC1)S(=O)(=O)c1ccc(NC(=O)C2CCCCC2C(=O)O)cc1 (stereo not drawn) | -5.7%
55 | O=C(Nc1ccc(F)cc1Cl)c1ccc2c(=O)n3c(nc2c1)CCCCC3 | -3.1%
56 | CCCn1c(SCC(=O)NCC2CCCO2)nc2c1c(=O)n(C)c(=O)n2C (stereo not drawn) | 2.7%
57 | CCCSc1nnc(NC(=O)c2sc3nc(-c4cccs4)ccc3c2N)s1 | 22.7%
58 | O=C(c1cccc(C(=O)N2CCN(c3ncccn3)CC2)c1)N1CCN(c2ncccn2)CC1 | -2.4%
59 | Cc1cc(C)c2[nH]c(=O)c(CN(Cc3ccco3)C(=O)C3CCCO3)cc2c1 (stereo not drawn) | -35.5%
60 | O=C(/C=C/Nc1cccc(O)c1)c1ccccc1 | 15%
61 | N#Cc1c(NC(=O)Cn2c(=O)oc3ccccc32)oc(-c2ccccc2)c1-c1ccccc1 | 52% (active)
62 | O=C(Nc1ccc2nc(-c3ccco3)c(-c3ccco3)nc2c1)N1CCCCCC1 | 38.8%
63 | O=C(CN1C(=O)C2C3C=CC(C3)C2C1=O)N1CC(=O)N(CCc2ccccc2)C(=O)C1 (stereo not drawn) | -4.4%
64 | CCOC(=O)c1sc2nc(NC(=O)C3CC3)sc2c1C | 4.4%
65 | COc1ccc2nc(NC(=O)c3cnccn3)sc2c1 | 4.7%
66 | Cc1cc(Nc2ccc3ccccc3c2)n2ncnc2n1 | -8.1%
67 | COCCCNC(=O)CS(=O)(=O)Cc1nc(-c2ccccc2C)oc1C | -5.9%
68 | COc1ccc(N2CCN(C(=O)CN3C(=O)C4CC=CCC4C3=O)CC2)cc1 (stereo not drawn) | 0.2%
69 | COc1ccccc1-c1nnn(CC#N)n1 | 6.1%
70 | COc1ccc2[nH]c(C(=O)O)c(CCC(=O)O)c2c1 | 1.5%
71 | O=C(c1ccc(COc2ccccc2Cl)o1)N1CCN(Cc2ccc3c(c2)OCO3)CC1 | 65.1% (active)
72 | Cc1ccnc(NC(=O)CCC(=O)N(CC(=O)NC2CCCCC2)c2ccc3c(c2)OCO3)c1 | -7.7%
73 | O=C(c1ccc(F)cc1)N(Cc1ccccc1)C1CCS(=O)(=O)C1 (stereo not drawn) | -7.8%
74 | CCN1CCCC1CN(Cc1cc2cc(C)cc(C)c2[nH]c1=O)C(=O)Nc1ccccc1OC (stereo not drawn) | 20.9%
75 | COCCCNC(=O)c1c(N)n(/N=C/c2cccnc2)c2nc3ccccc3nc12 | 22.5%

Row | Compound | cytotoxicity
76 | CCOC(=O)Cn1cnc2c(nnn2Cc2ccc(Cl)cc2)c1=O | -1%
77 | COc1cc(C2Nc3cc(Cl)c(S(N)(=O)=O)cc3S(=O)(=O)N2)cc(OC)c1OC (stereo not drawn) | -17.3%
78 | COc1cccc2sc(Nc3nnc(-c4cccs4)o3)nc12 | 59.6% (active)
79 | CCOC(=O)Nc1ccc2c(c1)N(C(=O)CCN1CCOCC1)c1ccccc1S2 | 0.3%
80 | CCOC(=O)C1CCCN(C(=O)c2ccc(CS(=O)(=O)Cc3ccccc3C)o2)C1 (stereo not drawn) | 16.4%
81 | Cc1ccnc(N(C(=O)c2cccs2)C(=O)c2cccs2)c1 | -0.7%
82 | Cc1nnc2n1N=CC=C(c1ccccc1)S2 | 62% (active)
83 | O=C(Nc1ccncc1)c1ccc2c(c1)OCCO2 | -6.9%
84 | Cc1nc(SCC(=O)N2CCCc3ccccc32)c2oc3ccccc3c2n1 | -19.9%
85 | CCOC(=O)c1ccccc1NC(=O)c1cccs1 | -12.9%
86 | COC(=O)c1c(N)sc(C(C)=O)c1C | 0%
87 | O=C(OC1CCCCC1)c1ccc(NC(=O)c2ccco2)cc1 | 74.9% (active)
88 | Cc1cc(C(=O)Nc2sc(C)c(C)c2C#N)no1 | -0.7%
89 | Cc1c(C(=O)OCC(C)C)[nH]c2c1C(=O)CC(c1ccco1)C2 (stereo not drawn) | 66.2% (active)
90 | CC(C)(C)NC(=O)c1ccc(COc2ccccc2Br)o1 | -20.3%
91 | CCC(c1nc2ccccc2c(=O)n1CCCn1ccnc1)N1C(=O)c2ccccc2C1=O (stereo not drawn) | -3.6%
92 | Cc1nc2ccc(NC(=O)N3CCOCC3)cc2s1 | -19.1%
93 | O=C(O)c1[nH]c2ccc(Cl)cc2c1CC(=O)N1CCN(C(=O)c2ccco2)CC1 | 3.2%
94 | CCOC(=O)c1cnc(-n2nc(C)cc2C)nc1NC(C)c1ccccc1 (stereo not drawn) | -13%
95 | COc1ccc(C2=Nn3c(nnc3-c3ccccc3)SC2)cc1OC | 0.4%
96 | Cc1cccc2sc(NC(=O)CNS(=O)(=O)c3ccc(Br)s3)nc12 | -11.6%
97 | COc1ccc(NC(=O)CNCCC2=CCCCC2)cc1 | -7.1%
98 | COc1ccc2cc(CN(Cc3ccco3)Cc3nnnn3C3CCCCC3)c(=O)[nH]c2c1 | 22.4%
